The results in this text go back to PubChem BioAssay (NCATS).

Several values for one entry are separate records, joined by “and”; a condition that tells them apart may be missing. Equal entries are not always repeated. Inconclusive results are not listed. Activity calls are given as the source filed them. Unless noted, the rule behind the calls is not given here.

Test [1] can be described thus: qHTS Assay for Identifying Gametocytocidal Compounds (AID 743244; active = well fitted curve in the direction sought with a large enough effect;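 note: % is set by controls: 0 for no effect and ±100 for the full control effect; actives lower the fluorescent signal which means gametocytes are killed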). Particulars: P. falciparum 3D7 stage III-V gametocytes, alamarBlue, 72 h; max response: stronger effect = lower value. In a few lines:
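Fluorescence at Ex 525/Em 598 nm, recorded 24 h after alamarBlue addition, reports residual metabolic activity of 3D7 gametocytes (stages III–V) following 72 h compound exposure at 37 °C, 5% CO2.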
For orientation: qHTS replaces the single test concentration by a dilution series.

Test [2] is described as follows: qHTS profiling of the MIPE4 collection as inhibitors of Plasmodium falciparum (3D7) proliferation (AID 743344).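 Note: scaled between DMSO vehicle wells and 0.29 µM artemisinin as full inhibition.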 Particulars: P. falciparum 3D7 in erythrocytes, SYBR Green DNA fluorescence, 72 h; at 28.5 µM (top of the series) unless noted. In short, it runs like this:
(§1)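 Erythrocytes infected with P. falciparum (0.3% parasitemia, 2.5% hematocrit) incubated with compounds 72 h at 37 C, 5% CO2. Lysis with saponin/Triton buffer containing SYBR Green I, overnight at room temperature in the dark; DNA fluorescence (485/535 nm) normalised to 0.29 uM artemisinin and DMSO.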

Test [3] is described as follows: qHTS profiling of the MIPE4 collection as inhibitors of Plasmodium falciparum (DD2) proliferation (AID 743345). Particulars: P. falciparum Dd2 in erythrocytes, SYBR Green DNA, 72 h; at 28.5 µM (top of the series) unless noted. In short, it runs like this: as §1
Test [4] in a line: qHTS profiling of the MIPE4 collection as inhibitors of Plasmodium falciparum (DD2) proliferation (Rep 2) (AID 743346). Particulars: P. falciparum Dd2 in erythrocytes, SYBR Green DNA, 72 h; at 28.5 µM (top of the series) unless noted. In short, it runs like this:
as §1

A short description of test [5]: qHTS profiling of the MIPE4 collection as inhibitors of Plasmodium falciparum (HB3) proliferation (AID 743347).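 Note: plate controls were DMSO vehicle wells for no effect and artemisinin wells for full effect.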 Particulars: P. falciparum HB3 in erythrocytes, SYBR Green DNA, 72 h; at 28.5 µM (top of the series) unless noted. In a few lines:
as §1

Test [6] in a line: High-throughput drug toxicity screening in the BPDCN cell line Gen2.2 (AID 1224824).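 Note: cells exposed to compounds for 48 h before reading.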 Particulars: Gen2.2 BPDCN cells; at 45.8 µM (top of the series) unless noted. In a few lines:
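CellTiter-Glo luminescence after 48 h compound exposure of Gen2.2 cells; percent activity set with DMSO as 100% and bortezomib (9.2 uM final) as 0%. Cells seeded at 500 per well, RPMI + 10% FBS, 37 °C.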

Consider `Nc1cc(C(Cl)=C(Cl)Cl)c(S(N)(=O)=O)cc1S(N)(=O)=O`, for which the max response in test [1] was 0.487% (inactive) and -9.48% (inactive). In test [2], this compound showed a parasite growth, % of DMSO control of 103%. In addition, in test [3], the parasite growth remaining, % of DMSO control (lower = more inhibition) is 102%. Further, in test [4], the parasite growth, % of control (lower = inhibition) amounted to 142%. In addition, in test [5], the growth, % of control is 98.3%. Also, the cell viability, % of control (lower = more cytotoxic) in test [6] amounted to 360%.

Consider `CCCOc1ccc2nc(NC(=O)OC)[nH]c2c1`, for which the max response in test [1] was -3.98% (inactive). Moreover, in test [2], the parasite growth, % of DMSO control came to 82.7%. Also, the parasite growth remaining, % of DMSO control (lower = more inhibition) in test [3] is 92%. In test [4], the parasite growth, % of control (lower = inhibition) is 126%. Also, the growth, % of control in test [5] is 99.5%. Moreover, the cell viability, % of control (lower = more cytotoxic) in test [6] turned out to be 86.8%.

`O=C(NCCO[N+](=O)[O-])c1cccnc1`: in test [1], the max response is -6.52% (inactive). The parasite growth, % of DMSO control in test [2] worked out at 102%. Moreover, the parasite growth remaining, % of DMSO control (lower = more inhibition) in test [3] amounted to 87%. Moreover, in test [4], the parasite growth, % of control (lower = inhibition) stood at 118%. The cell viability, % of control (lower = more cytotoxic) in test [6] was determined as 178%.

Regarding `Cc1c(C(=O)NN2CCCCC2)nn(-c2ccc(Cl)cc2Cl)c1-c1ccc(Cl)cc1`, the max response in test [1] is 2.34% (inactive). Besides, the parasite growth, % of DMSO control in test [2] amounted to 6.76%. In test [3], the parasite growth remaining, % of DMSO control (lower = more inhibition) was found to be 8.4%. The parasite growth, % of control (lower = inhibition) in test [4] turned out to be 17.7%. The cell viability, % of control (lower = more cytotoxic) in test [6] worked out at 24.4%.

With `NNc1nncc2ccccc12`, the max response in test [1] was -0.582% (inactive) and 32.1% (inactive). The compound further gave a parasite growth, % of DMSO control in test [2] of 85.6%. Besides, in test [3], the parasite growth remaining, % of DMSO control (lower = more inhibition) was 92.8%. Besides, in test [4], the parasite growth, % of control (lower = inhibition) came to 116%. The cell viability, % of control (lower = more cytotoxic) in test [6] was determined as 166%.

Consider `CC(C)[C@H](N)C(=O)OCCOCn1cnc2c(=O)[nH]c(N)nc21`, for which the max response in test [1] is 18.3% (inactive). This compound returned a parasite growth, % of DMSO control in test [2] of 102%. In addition, in test [6], the cell viability, % of control (lower = more cytotoxic) stood at 57%.

As for `CC(C)(S)[C@@H](N)C(=O)O`, the max response in test [1] was 21.3% (inactive). Moreover, the parasite growth, % of DMSO control in test [2] worked out at 106%. Moreover, the parasite growth remaining, % of DMSO control (lower = more inhibition) in test [3] was 127%. In addition, the parasite growth, % of control (lower = inhibition) in test [4] came to 76.1%. For the same compound, in test [5], the growth, % of control is 95.7%. For the same compound, the cell viability, % of control (lower = more cytotoxic) in test [6] came out at 117%.

With `O=C1CCc2ccc(OCCCCN3CCN(c4cccc(Cl)c4Cl)CC3)cc2N1`, in test [1], the max response is 0.257% (inactive). Further, the parasite growth, % of DMSO control in test [2] is 29.7%. In addition, the parasite growth remaining, % of DMSO control (lower = more inhibition) in test [3] is 65.1%. Also, the parasite growth, % of control (lower = inhibition) in test [4] came out at 53.7%. The compound also returned a growth, % of control in test [5] of 62.9%. Also, the cell viability, % of control (lower = more cytotoxic) in test [6] was determined as 498%.

`N=C(N)c1ccc2cc(OC(=O)c3ccc(N=C(N)N)cc3)ccc2c1`: the max response in test [1] is 6.62% (inactive). In test [2], this compound had a parasite growth, % of DMSO control of 6.93%. The parasite growth remaining, % of DMSO control (lower = more inhibition) in test [3] stood at 9.8%. In test [4], the parasite growth, % of control (lower = inhibition) was 14%. Moreover, in test [6], the cell viability, % of control (lower = more cytotoxic) worked out at 175%.

As for `CCOc1cc(CC(=O)N[C@@H](CC(C)C)c2ccccc2N2CCCCC2)ccc1C(=O)O`, in test [1], the max response is 1.56% (inactive). Also, the parasite growth, % of DMSO control in test [2] was determined as 83.8%. Moreover, the parasite growth remaining, % of DMSO control (lower = more inhibition) in test [3] was determined as 123%. The parasite growth, % of control (lower = inhibition) in test [4] was determined as 91.4%. The cell viability, % of control (lower = more cytotoxic) in test [6] came out at 23.9%.

As to `CCCCCCCCCCCCCCCCCCCCCCO`, the max response in test [1] is 23% (inactive). This compound yielded a parasite growth, % of DMSO control in test [2] of 94.9%. In addition, the parasite growth remaining, % of DMSO control (lower = more inhibition) in test [3] is 124%. In addition, the parasite growth, % of control (lower = inhibition) in test [4] is 137%. In test [5], this compound returned a growth, % of control of 105%. Moreover, the cell viability, % of control (lower = more cytotoxic) in test [6] is 148%.

For `Cc1nccn1CC1CCc2c(c3ccccc3n2C)C1=O` (centres undefined), the max response in test [1] is -12.7% (inactive) and -3.64% (inactive). This compound showed a parasite growth, % of DMSO control in test [2] of 89.8%. For the same compound, the parasite growth remaining, % of DMSO control (lower = more inhibition) in test [3] was 80.4%. In addition, in test [4], the parasite growth, % of control (lower = inhibition) turned out to be 40.2%. The cell viability, % of control (lower = more cytotoxic) in test [6] was found to be 105%.

For the compound `O=C(NC(Cc1cc(=O)[nH]c2ccccc12)C(=O)O)c1ccc(Cl)cc1` (centres undefined), the max response in test [1] was 22.1% (inactive). For the same compound, the parasite growth, % of DMSO control in test [2] is 88.9%. Moreover, the parasite growth remaining, % of DMSO control (lower = more inhibition) in test [3] came out at 96.8%. Also, in test [4], the parasite growth, % of control (lower = inhibition) stood at 89.9%. In test [5], this compound returned a growth, % of control of 75.3%. The cell viability, % of control (lower = more cytotoxic) in test [6] came to 149%.
